PubChem BioAssay AID485297 (National Center for Advancing Translational Sciences (NCATS), 2010)
The campaign covered roughly 320,000 compounds. About 9,100 (2.8%) were called active. Not shown: some 3% with an inconclusive outcome. Calls follow the shape of the dose curve; as a rule, active = well fitted activation curve with a large enough effect; inconclusive = small, poorly fitted or top-dose-only effect; inactive = no such curve, though single readings can be large or run the other way. Shown is part of a subset that was picked to be rich in actives.

Experiment: qHTS Assay for Rab9 Promoter Activators; also: nearly all actives have a fitted effect of over 60% in size; as to activation, negative = inhibition: % of control where 0% means no effect
Details: Huh7 Rab9 promoter-luciferase reporter, luminescence, 24 h; series mostly up to 9.22 µM; activation, negative = inhibition: at the top concentration
How it was run: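 Huh7 reporter line, Rab9 promoter upstream of luciferase. Compound exposure 24 h at 37 °C in reduced-serum medium with 10% FBS. Read-out: luminescence.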
Potency is read from the fitted curve at half-maximal effect.

activation, negative = inhibition, inactive:
O=C(CCNS(=O)(=O)c1ccccc1)NCCSc1ccc(Br)cc1 -2.67%, COc1ccc(/C=N/NS(=O)(=O)c2ccc(NC(C)=O)cc2)cc1 -2.84%, COc1ccc(C(=O)CSc2nnc(NC(=O)C3CC(=O)N(c4cccc(OC)c4)C3)s2)cc1 (stereo not drawn) -1.42%, CCN(c1ccccc1)S(=O)(=O)c1cc(C(=O)NCc2ccccn2)ccc1C -6.3%, CCCc1cc(-c2nc(-c3ccc(C)cc3)cs2)ccn1 -0.323%, CCCCC[C@H]1CN(C2CCCCC2)C(=O)[C@@H]1CC(=O)NCc1ccc(OC)cc1 -4.04%, COc1ccc(-c2cc(C(=O)NCCCN3CCCC3=O)c3ccccc3n2)cc1OC 8.83%, COc1ccccc1CNC(=O)COC(=O)CNS(=O)(=O)c1ccc(NC(C)=O)cc1 -1.72%, Cc1c(NC(=O)c2cc(-c3ccc(Br)cc3)on2)c(=O)n(-c2ccccc2)n1C 1.87%, O=C(Nc1ccnc(-c2ccncc2)n1)c1cccs1 -2.43%, COc1cc(/C=N\Nc2ccc([N+](=O)[O-])cn2)ccc1OCC(=O)O -1.14%, Cc1cccc(C(=O)c2cccc(C)c2)c1 0.0012%, Cc1occc1-c1nnc(SCC(=O)NC2CCCCC2)o1 -0.222%, Cc1ccc(NS(=O)(=O)c2ccc3c(c2)CC(=O)N3)cc1Cl -0.719%, C/C(=N\NC(=S)Nc1ccc(C)cc1)c1cc2ccccc2o1 -2.42%, O=C(CNC(=O)c1ccccc1)NCC(=O)OCC(=O)c1ccccc1 -4.76%, NS(=O)(=O)c1ccc(CNC(=O)c2cccc(S(=O)(=O)N3CCc4ccccc43)c2)cc1 -5.28%, CCOc1ccc2nc(N(CCN(C)C)C(=O)c3ccc4ccccc4c3)sc2c1 0.0921%, CCn1c(SCC(=O)Nc2ccc3c(c2)OCCO3)nnc1-c1ccncc1 -6.01%, O=C(/C=C\c1ccc2c(c1)OCO2)NC1(C(=O)Nc2ccc3c(c2)OCCO3)CCCCC1 0.644%, CCOC(=O)c1sc(NC(=O)c2cc(S(=O)(=O)N3CCOCC3)ccc2C)nc1C -2.46%, Cc1c([N+](=O)[O-])c(N)nn1C -0.146%, Cc1nn(Cc2ccccc2)c(C)c1C(=O)N1CCN(CC(=O)Nc2ccccc2Cl)CC1 -0.872%, CC(C)n1c(COc2ccccc2)nc2ccccc21 -0.29%, COc1ccc(C2=NN(c3nc4ccccc4s3)C(=O)C2)cc1 -1.35%, COc1ccc(Cc2nc3ccc(C(=O)N4CCC(N(C)C)C4)cc3o2)cc1 (stereo not drawn) 1.21%, O=C(CN1CCc2cc3c(cc2C1)OCCCO3)Nc1ccccc1 -2.47%, CS(=O)(=O)c1sc2nc(-c3ccccc3)cc(-c3ccccc3)c2c1N -6.49%, CC(=O)NC(=S)Nc1ccc(NC(=O)c2cccnc2)cc1 -0.126%, Cc1ccc(NC(=O)Cc2nc(COC(=O)C(C)NS(=O)(=O)c3ccc(C)cc3)cs2)cc1 (stereo not drawn) 8.45%, Cn1c(CC(=O)Nc2ccccc2)nnc1SCC(=O)c1ccccc1 -11.8%, COc1ccc(C(=O)NCc2nnc(SCC(=O)Nc3cccc(OC)c3)o2)cc1 -2.44%, Nc1c(-c2cccc(Cl)c2)cnn1-c1cccc([N+](=O)[O-])c1 10.8%, Cc1ccc(NC(=O)c2cccs2)cc1S(=O)(=O)N(C)C 17.2%, CCOC(=O)N1CCC(NC(=O)CCc2ccccc2)CC1 4.41%, Cc1ccc(C)c(NC(=O)CN(C)C(=O)c2ccc3ncsc3c2)c1 1.46%, COc1ccc(C)cc1NC(=O)CCCN1C(=O)NC(C)(C)C1=O 2.01%, Cc1ccc(CN2CC(C(=O)NNC(=O)Cn3ccc(C(F)(F)F)n3)CC2=O)cc1 (stereo not drawn) 1.15%, CN(CCc1ccccn1)C1CCCN(S(=O)(=O)c2ccccc2Cl)C1 (stereo not drawn) 5.86%, CCCCC(CC)C(=O)Nc1ccc(Cl)cn1 (stereo not drawn) -2.96%, CC1CC(C)CN(C(=O)COC(=O)c2ccc3ncsc3c2)C1 (stereo not drawn) -5.2%, CCOC(=O)C1(Cc2ccccc2C)CCCN(C(=O)CCc2c(C)noc2C)C1 (stereo not drawn) 0.805%, Cc1ccc(S(=O)(=O)N2CCC(C(=O)NCC3CCCO3)CC2)cc1 (stereo not drawn) -3.61%, CCN(CC)C(CNC(=O)CSc1nnnn1-c1cccc(F)c1)c1ccco1 (stereo not drawn) -6.55%, CCN(CC(=O)NCCc1ccccc1)S(=O)(=O)c1ccc(C)cc1 1.84%, CC(=O)O[C@H]1c2ccccc2-c2ccccc2[C@@H]1OC(C)=O -1.15%, S=C(NNC(=S)NC1CC2C=CC1C2)NC1CC2C=CC1C2 (stereo not drawn) 6.58%, CC(NS(=O)(=O)c1ccc(Cl)cc1)C(=O)Nc1ccc2c(c1)OCCO2 (stereo not drawn) 5.09%, COn1c(-c2ccc(Cl)cc2Cl)nc2ncccc21 -2.3%, COc1ccc(F)cc1C(=O)COC(=O)c1n[nH]c(=O)c2ccccc12 -2.55%, N#Cc1ccc(C2=CC(=O)C[C@H](c3ccc(Cl)cc3)C2)cc1 -1.27%, CCc1ccc(OCC(=O)OCC(=O)c2c(N)n(C)c(=O)n(C)c2=O)cc1 -0.827%, Cc1ccc(C)c(NC(=O)CSc2nc3c(oc4ccccc43)c(=O)n2-c2ccccc2)c1 1.35%, COC(=O)c1cc2c(ccn2C)n1C -7.96%, CCN(CC)S(=O)(=O)c1ccc(CNC(=O)CN2C(=O)NC3(CCc4ccccc43)C2=O)cc1 (stereo not drawn) -4.71%, CC(=O)c1ccc(NC(=O)c2ccc3c(Cl)c4c(nc3c2)CCCC4)cc1 -18.7%, O=C(/C=C/c1ccco1)NC(=S)Nc1ccccc1Br -1.03%, CCN(CC)CCn1c2c(c(SCC(=O)Nc3nc4ccccc4s3)nc1=O)CCCC2 0.858%, COc1cccc(NC(=O)CN(C)C(=O)CSC(=S)N2CCCC2)c1 11.8%, Cc1cccc(N(Cc2ccccc2)C(=O)c2ccccc2F)c1 8.75%, CC1CCN(c2c(NCc3ccc(C(=O)NCc4ccccc4)cc3)c(=O)c2=O)CC1 0.271%, CCOc1ccc(NS(=O)(=O)c2ccc(Cl)c(C(=O)N(C)Cc3cccnc3)c2)cc1 -4.89%, COc1ccc([C@H]2CC(=O)C=C(c3ccc(C)cc3)C2)cc1 -4.22%, CCN(CC)S(=O)(=O)c1ccc(N2CCOCC2)c(NC(=O)C(C)Oc2ccc(F)cc2)c1 (stereo not drawn) -5.04%, Cn1c(CCC(=O)OCC(=O)NCc2ccccc2Cl)nc(=O)c2ccccc21 -9.63%, COc1ccc(-c2nn(-c3ccccc3)cc2/C=C\C(=O)Nc2ccc(C(=O)O)cc2)cc1 -2.58%, CCN(CC(=O)Nc1ccc(C)c(S(=O)(=O)N(C)C)c1)Cc1ccccc1 2.23%, O=C(CCCCO)c1ccc(O)c(Cl)c1 -2.36%, O=C(COC(=O)c1ccccc1Cl)NC1CCCCCCC1 -4.83%, CC(=O)Nc1ccc(S(=O)(=O)NC(C)C(=O)OCCOc2ccc(F)cc2)cc1 (stereo not drawn) -2.89%, COc1ccc(S(=O)(=O)N2CCOCC2)cc1NC(=O)Cc1c(F)cccc1Cl 0.109%, N#Cc1cccc(NC(=O)C2CCCN(C(=O)c3ccc(Cl)cc3)C2)c1 (stereo not drawn) 2.15%, O=C(CNC(=O)c1ccccc1Br)NCCSc1ccc(Br)cc1 -4.71%, Cc1ccc(S(=O)(=O)N2CCN(c3ncnc4ccccc34)CC2)cc1 -32%, Cc1ccc(OCC(=O)Nc2ccccc2C(=O)NC2CC2)cc1 -0.812%, O=C(Nc1cccc(NC(=O)c2ccco2)c1)c1cnccn1 3.39%, CC(=O)/C(C)=N/O 3.38% [at 46.1 µM], CN1CCN(C(=O)c2cnn(-c3ccccc3)c2NC(=O)c2ccc([N+](=O)[O-])cc2)CC1 -0.171%, CC(=O)c1c(C)[nH]c(C(=O)N2CCN(S(=O)(=O)c3ccc(F)c(F)c3)CC2)c1C 0.546%, CCn1nnnc1SCC(=O)Nc1ccc(N(C)C)cc1 24.8%, O=C(/C=C/c1ccccc1)Nc1nnc(SCC(=O)c2ccc3ccccc3c2)s1 3.06%

Potency, active:
O=C(Nc1cc2ccccc2oc1=O)C1CCCCC1 0.562 µM, CCN(CC)S(=O)(=O)c1cc(C(=O)Nc2ccccn2)ccc1C 1.78 µM, Cc1ccc(-n2ncc3c(Nc4cccc(C(=O)O)c4)ncnc32)cc1 0.355 µM, COc1ccc(-c2csc(Nc3ccccn3)n2)cc1 0.282 µM, N/C(=N\OC(=O)c1ccc2c(c1)OCO2)c1ccc(Br)cc1 3.98 µM, Cc1cc(N)n2nc(-c3ccc(C(C)(C)C)cc3)cc2n1 2.51 µM, Cn1c(-c2ccc(C(F)(F)F)cc2)cc2onc(-c3ccccc3)c2c1=O 0.447 µM, NC(=O)CSc1nnc(NC(=O)c2ccc3ccccc3c2)s1 2.82 µM, C/C(=N\Nc1nc2ccccc2[nH]1)c1cccs1 1 µM, Cc1ccc(OCC(=O)Nc2ccc(-c3nnc(-c4ccco4)o3)cc2)cc1 2.82 µM, S=C(NCCc1ccccc1)N1CCCCC1 3.16 µM, COc1cc(SC)ccc1C(=O)NCCOc1ccccc1Cl 3.98 µM, CN(C)c1ccnc2sc(C(=O)c3ccccc3)c(N)c12 2.82 µM, Cc1cnc(NC(=O)c2ccccn2)s1 0.282 µM, Brc1ccc2nc(N3CCCC3)sc2c1 1.41 µM, O=C(Nc1cccc(Cl)c1)OCc1ccccn1 3.98 µM, CC1CCCN(c2ccc(C(=O)NCCc3ccccc3)cn2)C1 (stereo not drawn) 2.51 µM, O=C(CNC(=O)c1ccccc1F)c1ccc(Br)cc1 1.26 µM, CC(=O)c1cc(C#N)c(SCC(=O)Nc2nccs2)nc1C 1.26 µM, O=C(Nc1ccc(Cl)cc1)c1ccsn1 1.78 µM, Cc1cc(C)nc(Nc2n[nH]c(-c3ccccc3N)n2)n1 0.501 µM, O=C(NC1=NCCS1)c1ccc(Cl)s1 3.98 µM
